# Assay results as given in PubChem BioAssay (EPA / NIEHS).
# Results filed as inconclusive are left out. A structure can be active in one record and inactive in another. Activity calls are given as the source filed them. Rule for the calls: active = hit-call score of the fitted dose curve at least 0.9, where 1 is the maximum; inconclusive = response in the unintended direction; inactive = score below 0.9.
# Assay: ACEA_AR_agonist_AUC_viability: ACEA Biosciences xCELLigence Real-Time Cell Analysis on Androgen Receptor Agonism for Viability (AID 2283775);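 for AC50: viability read 80 hours after compound addition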
# Method: ACEA_AR_agonist is a cell-based, single-readout assay that uses 22Rv1, a human prostate cancer cell line, with measurements taken at 80 hours after chemical dosing in a 384-well plate, although TO5 and TO6 (mc0.srcf) used a 96-well plate. Differences in plate size can be ignored given data normalization.ACEA_AR_80hr is one of two assay component(s) measured or calculated from the ACEA_AR assay. It is designed to make measurements of real-time cell-growth kinetics, a form of growth reporter, as detected with electrical impedance signals by Real-Time Cell Electrode Sensor (RT-CES) technology.Data from the assay component ACEA_AR_AUC_viability was analyzed in the positive analysis fitting direction relative to DMSO as the negative control and baseline of activity. Using a type of growth reporter, loss-of-signal activity can be used to understand changes in the viability. Furthermore, this assay endpoint can be referred to as a secondary readout, because this assay has produced multiple assay endpoints where this one serves a viability function. To generalize the intended target to other relatable targets, this assay endpoint is annotated to the cell cycle intended target family, where the subfamily is cytotoxicity.
# The xCELLigence system Multi-E-Plate stations were used to measure the time-dependent response to chemicals. Each compound was tested in an eight-point, 1:4 serial dilution series starting at a maximum final concentration of 100 uM. A maximum starting concentration of 0.5% DMSO was present in the 100 uM chemical samples and was diluted along with the test article dilution series. The screen was performed in biological duplicate using two separate, 96-well, E-Plates 96 for each dilution series (n = 2). Positive controls (MG132 and testosterone) and a negative control (assay media) were tested in quadruplicate on each testing plate. Then, 0.5% and 0.125% DMSO were tested in duplicates in each plate to serve as solvent controls for the 2 highest concentrations of testing compounds: 100 uM and 25 uM. Reference compounds were tested with 8 concentrations with 1:5 serial dilutions. All screening was carried out by ACEA Biosciences, Inc. (San Diego, CA). 22Rv1 cells purchased from ATCC were maintained in media supplemented with 10% fetal bovine serum (FBS). Before screening, 22Rv1 cells were preconditioned in assay medium. Cells were then detached and seeded in E-Plates 96 in assay medium. After overnight monitoring of growth once every hour, compounds were added to […] cells and remained in the medium until the end of the experiment. Cellular responses were then recorded once every 5 min for the first 5 h, and once every hour for an additional 100 h.
Compound,AC50,outcome
CCCCCCCCCCCCOC(=O)c1cc(O)c(O)c(O)c1,7.6 µM (active),
O=C(CCCN1CCC(O)(c2ccc(Cl)cc2)CC1)c1ccc(F)cc1,63.8 µM (active),
CN(C)CCOC(c1ccccc1)c1ccccc1,,inactive
CCCCCCCCCCCC,,inactive
CCCCc1ccc2ccccc2c1S(=O)(=O)O,3.3 µM (active),
NC(=NCCCCCCN=C(N)/N=C(\N)Nc1ccc(Cl)cc1)/N=C(\N)Nc1ccc(Cl)cc1,10.5 µM (active),
NS(=O)(=O)O,,inactive
CCCCc1oc2ccccc2c1C(=O)c1cc(I)c(OCCN(CC)CC)c(I)c1,9.56 µM (active),
CCC(C)c1ccccc1O (configuration not stated),,inactive
Cc1ccc(S(=O)(=O)O)cc1,,inactive
CCCCC(CC)C(=O)O (configuration not stated),4.14 µM (active),inactive
CC(C)c1c(C(=O)Nc2ccccc2)c(-c2ccccc2)c(-c2ccc(F)cc2)n1CC[C@@H](O)C[C@@H](O)CC(=O)O,4.23 µM (active),
Cc1cc(Cc2cc(C)cc(C(C)(C)C)c2O)c(O)c(C(C)(C)C)c1,,inactive
Cc1ccc(C)c(S(=O)(=O)O)c1,,inactive
CCc1ccccc1O,,inactive
NCc1cccc(CN)c1,,inactive

Compound,AC50,outcome
CC(O)COc1ccccc1 (configuration not stated),,inactive
O=C1NS(=O)(=O)c2ccccc21,,inactive
Cc1cc(C(C)(C)C)c(O)c(C(C)(C)C)c1,,inactive
CCCCCCc1ccc(N)cc1,,inactive
COc1cc([N+](=O)[O-])ccc1N,,inactive
CC(=O)Nc1ccc(O)cc1,,inactive
CCCCC=O,,inactive
Cc1[nH]nc2c1N=C(c1ccccc1Cl)c1cc([N+](=O)[O-])ccc1N2,1.75 µM (active),
c1cnc2c(c1)ccc1cccnc12,3.4 µM (active),
OCC(CO)(CBr)CBr,,inactive
CC(C)[C@@H]1CC[C@@H](C)C[C@H]1O,,inactive
CCCCCCCCCCCC(=O)O,,inactive
NCCN,,inactive
Cc1cc(C(=C2C=CC(=Nc3ccc(S(=O)(=O)O)cc3)C=C2)c2ccc(Nc3ccc(S(=O)(=O)O)cc3)cc2)cc(S(=O)(=O)O)c1N,,inactive
CN(Cc1cnc2nc(N)nc(N)c2n1)c1ccc(C(=O)N[C@@H](CCC(=O)O)C(=O)O)cc1,0.787 µM (active),
